This passage reports z-score and composite z-score results from PubChem BioAssay.

Active and inactive are the calls of the source.

Test [1] is described as follows: E. coli DRC41 culture turbidity changes, primary screen, E. coli filamentation inducer project, strain DRC41, OD650, 48 h (AID 1152).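 Also: E. coli MC1000 strain DRC41 lacking acrAB efflux pump and sulA.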 Particulars: E. coli DRC41 (acrAB sulA), higher = more signal, called active from +8 up or from −8 down.
The nature of test [2]: small-molecule binders of probe aLefty1, primary screen, biochemical, small-molecule microarray, 635/667 nm fluorescence (AID 1153).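 Also: score merges spot fluorescence with signal-to-noise ratio from the scanned slide images.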 Particulars: higher = more signal.
The nature of test [3]: PSAC antagonists in infected red cells, primary screen, cell-based, P. falciparum Indochina, OD700, 1 h (AID 1154). Particulars: P. falciparum Indochina infected RBC osmotic lysis, higher = more signal, called active from +8 up or from −8 down.
Test [4] in a line: PSAC antagonists in infected red cells, primary screen, cell-based, P. falciparum Indochina, OD700, 2 h (AID 1155).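 Also: lysis reports solute entry through the parasite surface anion channel PSAC; channel blockers reduce lysis of infected cells.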 Particulars: P. falciparum Indochina infected erythrocytes, osmotic lysis OD700; higher = more signal, called active from +8 up or from −8 down.
Test [5] can be described thus: osmotic lysis modulators in infected erythrocytes, primary screen, PSAC antagonist project, cell-based, P. falciparum Indochina, OD700, 3 h (AID 1156). Particulars: higher = more signal, called active from +8 up or from −8 down.
Test [6] is described as follows: PSAC antagonists in infected red cells, primary screen, cell-based, P. falciparum Indochina, OD700, 18 h (AID 1157). Particulars: P. falciparum Indochina infected erythrocytes, osmotic lysis OD700, 18 h; higher = more signal, called active from +8 up or from −8 down.
Test [7] in a line: modulators of S6 phosphorylation in cells, primary screen, cell-based, A549, cytoblot, luminescence, serum-stimulated (AID 1158).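 Also: serum-stimulated A549 lung adenocarcinoma cells; signal is phosphorylated S6 detected by cytoblot immunostaining with HRP secondary.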 Particulars: A549 phospho-S6 cytoblot, 5 h, higher = more signal.
Test [8] addresses NADPH oxidase 2 (Homo sapiens) (UniProt P04839). Kind of test: NOX2-dependent H2O2 signal modulators, primary screen, NOX inhibitor project, cell-based, HEK293-NOX2, PMA-stimulated, Amplex Red fluorescence (AID 1159). Also: test concentration not given here. Particulars: 45 min, higher = more signal, called active from +8 up or from −8 down.
Test [9] concerns the target NADPH oxidase 4 (Homo sapiens) (UniProt Q9NPH5). Kind of test: NOX4-dependent H2O2 signal modulators, primary screen, NOX inhibitor project, cell-based, HEK293-NOX4, tetracycline-induced, Amplex Red fluorescence (AID 1160). Particulars: 45 min, higher = more signal, called active from +8 up or from −8 down.
Test [10] concerns the target NADPH oxidase 5 (Homo sapiens) (UniProt Q96PH1). Kind of test: NOX5-dependent H2O2 signal modulators, primary screen, NOX inhibitor project, cell-based, HEK293-NOX5, Amplex Red fluorescence (AID 1161). Particulars: HEK293-NOX5, ionomycin, 45 min, higher = more signal.
Test [11] can be described thus: A549 cell viability effects, profiling panel, calcein-AM fluorescence, 48 h, basal (AID 1162). Also: test concentration not given here. Particulars: higher = more signal.
The nature of test [12]: adipocyte viability effects, profiling panel, cell-based, 3T3-L1 adipocytes, calcein-AM fluorescence, 48 h, basal (AID 1163). Also: test concentration not given here. Particulars: 3T3-L1 adipocytes viability, higher = more signal.
Test [13] can be described thus: HepG2 cell viability effects, profiling panel, calcein-AM fluorescence, 48 h, basal (AID 1164). Also: test concentration not given here. Particulars: higher = more signal.
A short description of test [14]: MM1S cell viability effects, profiling panel, calcein-AM fluorescence, 48 h, basal (AID 1165).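 Also: viability of MM1S multiple myeloma cells under basal unstimulated conditions; test concentration not given here.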 Particulars: higher = more signal.
Test [15] can be described thus: basal RPMI8226 viability, no added stimulus, profiling panel, cell-based, calcein-AM fluorescence, 48 h, PK04 Diversity Set (AID 1166).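 Also: cells grown under basal conditions without added stimulus; test concentration not given here.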 Particulars: RPMI8226 myeloma viability, higher = more signal.
The nature of test [16]: basal HepG2 mitochondrial membrane potential changes, profiling panel, cell-based, JC-1 fluorescence, 24 h, 100 nL compound (AID 1167). Also: test concentration not given here. Particulars: higher = more signal.
Test [17] is described as follows: basal 3T3-L1 adipocyte mitochondrial potential changes, profiling panel, cell-based, JC-1 fluorescence, 3T3-L1 adipocytes, 24 h, 100 nL compound (AID 1168). Also: test concentration not given here. Particulars: JC-1 mitochondrial fluorescence, higher = more signal, called active from +8 up or from −8 down.
Test [18] can be described thus: basal RPMI8226 mitochondrial membrane potential changes, profiling panel, cell-based, JC-1 fluorescence, 24 h, 100 nL compound (AID 1169). Also: test concentration not given here. Particulars: RPMI8226 myeloma, JC-1 mitochondrial potential fluorescence, higher = more signal.
Test [19] is described as follows: basal MM1S mitochondrial membrane potential changes, profiling panel, cell-based, JC-1 fluorescence, 24 h, 100 nL compound (AID 1170). Also: test concentration not given here. Particulars: higher = more signal.
Test [20] can be described thus: A549 lung cancer cell viability effects, profiling panel, resazurin fluorescence, 24 h, PK04 Diversity Set (AID 1171). Also: test concentration not given here. Particulars: higher = more signal, called active from +8 up or from −8 down.

Chain of NADPH oxidase 2 (Homo sapiens) (P04839 whole entry, looked up): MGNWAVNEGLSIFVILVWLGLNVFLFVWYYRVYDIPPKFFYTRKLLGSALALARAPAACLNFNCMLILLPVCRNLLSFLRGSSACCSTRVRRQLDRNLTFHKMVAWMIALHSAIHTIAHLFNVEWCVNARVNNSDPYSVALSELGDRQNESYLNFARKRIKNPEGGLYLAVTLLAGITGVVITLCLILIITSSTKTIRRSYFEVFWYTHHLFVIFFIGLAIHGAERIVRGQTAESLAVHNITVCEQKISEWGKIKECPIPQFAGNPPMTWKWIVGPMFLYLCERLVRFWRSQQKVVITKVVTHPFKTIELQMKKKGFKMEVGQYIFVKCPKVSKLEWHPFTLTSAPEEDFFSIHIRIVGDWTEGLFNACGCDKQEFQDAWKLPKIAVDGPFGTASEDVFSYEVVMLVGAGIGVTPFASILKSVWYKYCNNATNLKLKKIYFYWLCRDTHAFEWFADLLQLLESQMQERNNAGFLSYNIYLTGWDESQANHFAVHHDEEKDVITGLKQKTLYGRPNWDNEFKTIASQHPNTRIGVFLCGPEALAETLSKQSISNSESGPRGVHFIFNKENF
Chain of NADPH oxidase 5 (Homo sapiens) (Q96PH1 whole entry, looked up): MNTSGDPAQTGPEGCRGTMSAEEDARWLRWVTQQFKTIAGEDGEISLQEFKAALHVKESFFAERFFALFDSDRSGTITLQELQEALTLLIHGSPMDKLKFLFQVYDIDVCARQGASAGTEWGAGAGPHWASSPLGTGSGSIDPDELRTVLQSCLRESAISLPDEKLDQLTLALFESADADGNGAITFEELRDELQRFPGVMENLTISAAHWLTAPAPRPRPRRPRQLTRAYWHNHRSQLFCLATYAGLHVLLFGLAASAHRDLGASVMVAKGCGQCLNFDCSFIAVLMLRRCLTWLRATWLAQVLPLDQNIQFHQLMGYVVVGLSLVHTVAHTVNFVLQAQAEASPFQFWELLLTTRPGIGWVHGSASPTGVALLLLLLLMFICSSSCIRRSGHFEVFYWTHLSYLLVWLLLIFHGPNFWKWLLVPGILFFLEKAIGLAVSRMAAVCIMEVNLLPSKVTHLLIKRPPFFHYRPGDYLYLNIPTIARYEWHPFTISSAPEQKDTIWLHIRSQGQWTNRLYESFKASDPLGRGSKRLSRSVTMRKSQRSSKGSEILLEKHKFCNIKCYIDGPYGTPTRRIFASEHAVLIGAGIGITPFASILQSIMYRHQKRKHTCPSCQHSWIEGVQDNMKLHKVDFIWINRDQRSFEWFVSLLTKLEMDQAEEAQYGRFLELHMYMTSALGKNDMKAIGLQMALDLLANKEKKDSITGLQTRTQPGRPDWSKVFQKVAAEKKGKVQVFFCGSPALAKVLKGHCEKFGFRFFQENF
Chain of NADPH oxidase 4 (Homo sapiens) (Q9NPH5 whole entry, looked up): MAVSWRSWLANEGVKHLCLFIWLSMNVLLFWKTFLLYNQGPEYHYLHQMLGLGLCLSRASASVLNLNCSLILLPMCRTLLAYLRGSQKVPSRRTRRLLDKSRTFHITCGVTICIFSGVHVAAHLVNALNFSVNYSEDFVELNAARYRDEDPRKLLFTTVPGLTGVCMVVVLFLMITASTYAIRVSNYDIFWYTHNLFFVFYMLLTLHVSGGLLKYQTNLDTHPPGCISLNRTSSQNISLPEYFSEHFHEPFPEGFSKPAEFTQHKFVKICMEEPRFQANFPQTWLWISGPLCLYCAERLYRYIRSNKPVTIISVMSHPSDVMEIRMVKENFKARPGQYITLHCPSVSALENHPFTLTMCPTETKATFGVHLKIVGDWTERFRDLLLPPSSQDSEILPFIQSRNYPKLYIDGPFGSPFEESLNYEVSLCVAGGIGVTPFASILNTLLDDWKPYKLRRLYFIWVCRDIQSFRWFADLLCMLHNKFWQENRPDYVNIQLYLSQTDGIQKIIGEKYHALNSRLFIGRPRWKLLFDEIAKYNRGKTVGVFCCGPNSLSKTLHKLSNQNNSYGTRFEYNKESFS

Take `O=C1C[C@@H](O)[C@@H](O)[C@@H]2[C@@H]3C(=O)N(Cc4ccc5c(c4)OCO5)C(=O)[C@@H]3CC[C@H]12`: the z-score in test [1] is -0.116 (inactive); in [3] it was 1.52 (inactive); in test [4], 0.14 (inactive); in test [5], -0.582 (inactive); in test [6] it was 0.207 (inactive); in [7], -0.196. The z-score was -0.148 (inactive) in test [8]; 0.314 (inactive) in test [9]; -0.36 in [10]; 0.474 in test [11]; 1.46 in test [12]; 0.517 in test [13]. Moreover, the z-score is 0.0737 in test [14]; -0.0121 in test [15]; -0.0331 in test [16]; -0.221 (inactive) in [17]; 0.522 in test [18]; 1.37 in test [19]. For the same molecule, the z-score in [20] is -0.0495 (inactive). This molecule registered a composite z-score in [2] of -0.104.

Take `CO[C@@H]1COC(=O)[C@H](CCSC)NC(=O)CC=C[C@@H](C)COC(=O)[C@H](C)NC(=O)CC=C[C@H]1C`: the z-score in test [1] is 0.675 (inactive); in test [3] it was -0.0455 (inactive); in test [4], 0.327 (inactive); in [5], 0.033 (inactive); in test [6] it was 0.353 (inactive); in test [7], 0.399. The z-score in test [8] is -0.906 (inactive); in [9], -0.0183 (inactive); in [10], 0.0788; in [11], 0.205; in test [12], 0.0719; in test [13], 0.677. For the same molecule, the z-score was 0.174 in test [14]; -0.0512 in [15]; 0.381 in [16]; -0.225 (inactive) in [17]; -0.226 in [18]; 2.32 in test [19]. The z-score in test [20] is 0.767 (inactive). This molecule had a composite z-score in test [2] of -0.231.

For `C=CC[C@@H]1C=C[C@H](ON=C(C)CCC(=O)OC[C@H]2O[C@H](C#Cc3ccccc3)C=C[C@@H]2Oc2ccc(C)cc2)[C@@H](CO)O1`, the z-score is -1.44 (inactive) in test [1]; 28 (active) in test [3]; 6.05 (inactive) in test [4]; 0.068 (inactive) in [5]; 1.57 (inactive) in test [6]; -0.383 in test [7]. Besides, the z-score was -0.367 (inactive) in test [8]; 0.0773 (inactive) in test [9]; -0.431 in [10]; 0.572 in test [11]; -0.48 in [12]; -0.0329 in test [13]. Besides, the z-score was 0.551 in [14]; -0.737 in [15]; -0.429 in [16]; -0.311 (inactive) in test [17]; -0.759 in [18]; -1.08 in [19]. Besides, the z-score in test [20] was 0.231 (inactive). Moreover, the composite z-score in test [2] came to 0.0594.

In the case of `CC(C)CON=C1C[C@@H](O)[C@@H](O)[C@@H]2[C@@H]3C(=O)N(C(C)(C)C)C(=O)[C@@H]3CC[C@H]12`, the z-score was 0.288 (inactive) in [1]; 0.221 (inactive) in test [3]; -0.239 (inactive) in test [4]; -0.814 (inactive) in [5]; -0.089 (inactive) in [6]; -0.382 in test [7]. The z-score in test [8] was 1.47 (inactive); in test [9], 0.594 (inactive); in [10] it was 0.325; in test [11], 0.539; in [12], -0.519; in test [13], -0.248. Besides, the z-score was 0.246 in test [14]; 0.0151 in test [15]; -0.772 in [16]; -0.697 (inactive) in test [17]; -0.369 in test [18]; -0.465 in test [19]. Besides, the z-score in [20] is -0.77 (inactive). In [2], the composite z-score is -0.0162.

As for `COc1cccc([C@H]2Oc3ccc(OC)cc3C(=NOC[C@@H](O)[C@H]3O[C@@H]4OC(C)(C)O[C@@H]4[C@H]3O)[C@@H]2O)c1`, the z-score in test [1] is -0.0985 (inactive); in test [3], 5.05 (inactive); in [4] it was 0.458 (inactive); in [5], -0.128 (inactive); in test [6], 0.537 (inactive); in test [7], -0.512. The z-score in [8] is -0.895 (inactive); in test [9], -0.776 (inactive); in test [10] it was -0.23; in [11], -0.0077; in test [12] it was 0.568; in test [13], -1.49. For the same molecule, the z-score in test [14] is -0.174; in test [15], -0.684; in [16], -1.27; in test [17], -0.751 (inactive); in test [18], -0.578; in [19], 0.49. Further, in [20], the z-score is -0.794 (inactive). For the same molecule, the composite z-score in [2] was -0.387.
